CHO-K1 Ca ag – nonselective activator or artifact in parental CHO-K1 cells; 360,000 tested, 0.48% active; AID 602248; Fluo-8 calcium fluorescence; scaled to maximal ATP response, vehicle zero; activation, % at 3 µM; in the data active = activation above about 15%;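 also: untransfected CHO-K1 host cells lacking M1 receptor as counterscreen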
CHO-K1 Ca antag – counter-screen for M1 antagonists: effect in parental CHO-K1 cells; inhibition, % at 3 µM; 360,000 tested, 0.6% active; ATP-induced calcium, Fluo-8 fluorescence; AID 602250;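 active = inhibition above a per-plate cutoff, the plate's mean sample inhibition plus 3 SD, cut at about 24% in these data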;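 also: 0% = DMSO plus EC80 ATP and 100% = DMSO alone without ATP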
CHRM4 PAM – potentiates acetylcholine response at human M4 receptor; CHO-K1 hM4/Gqi5, Fluo-8 calcium fluorescence, ACh EC20; 0% = ACh EC20, 100% = maximal ACh; activation, % at 3 µM; 360,000 tested, 0.4% active; P08173;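 active = activation above its plate's cutoff, the mean activation of sample wells plus 3 SD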
Target sequence (P08173 whole entry, looked up): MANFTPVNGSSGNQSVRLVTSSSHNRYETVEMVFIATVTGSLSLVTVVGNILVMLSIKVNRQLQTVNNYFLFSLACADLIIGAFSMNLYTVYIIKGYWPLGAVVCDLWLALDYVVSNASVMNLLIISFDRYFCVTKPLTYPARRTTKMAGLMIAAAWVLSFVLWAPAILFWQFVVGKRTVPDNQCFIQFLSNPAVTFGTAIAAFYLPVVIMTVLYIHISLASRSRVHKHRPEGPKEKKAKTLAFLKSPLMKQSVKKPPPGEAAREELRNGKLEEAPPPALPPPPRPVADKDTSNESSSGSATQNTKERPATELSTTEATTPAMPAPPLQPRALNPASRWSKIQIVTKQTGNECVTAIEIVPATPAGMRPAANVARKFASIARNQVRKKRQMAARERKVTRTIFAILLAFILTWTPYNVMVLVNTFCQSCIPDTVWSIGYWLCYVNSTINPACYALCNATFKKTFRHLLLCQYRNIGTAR
M4 antag – antagonists of human muscarinic M4 receptor (CHRM4) | CHO-hM4 cells, ACh EC80, Fluo-8 calcium fluorescence | inhibition, % at 3 µM | 360,000 tested, 0.73% active | AID 624125;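 active = inhibition above its plate's cutoff, the mean inhibition of sample wells plus 3 SD, cut at about 27% in these data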;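 also: 0% = acetylcholine EC80 with DMSO and 100% = DMSO without agonist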
CHRM4 agonist – CHRM4 agonism in calcium assay. P08173. CHO-K1 hM4/Gqi5, Fluo-8 calcium fluorescence; vehicle 0%, full acetylcholine response 100%. activation, % at 3 µM. 360,000 tested, 0.14% active. AID 624127;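 active = activation above the run mean over all test wells plus 3 SD, cut at about 32% in these data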;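 also: peak over basal fluorescence ratio per well then scaled between controls; 0% = DMSO wells and 100% = acetylcholine at EC100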
CHO-K1 Ca PAM – M1 PAM counterscreen hit in parental CHO-K1 cells; ATP EC20, Fluo-8 calcium fluorescence; 0% at ATP EC20, 100% at ATP max; activation, % at 3 µM; 360,000 tested, 0.02% active;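 active = activation above the run cutoff, the mean activation of all test compounds plus 3 SD, cut at about 40% in these data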;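 also: peak over basal fluorescence ratio in a 140 s read after ATP addition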
* = called active by the depositor. A selection: hits, their analogues and other compounds. The true share with any hit is near 2%.

How did O=C(CN1C(=O)c2ccccc2S1(=O)=O)NCc1ccc(F)cc1 do in these assays?
CHO-K1 Ca ag: 1; CHO-K1 Ca antag: 63*; CHRM4 PAM: -1; M4 antag: 0; CHRM4 agonist: 2; CHO-K1 Ca PAM: 1

How did Cc1ccc(S(=O)(=O)N2CCC(C(=O)OCC(=O)N3C(C)CCCC3C)CC2)cc1C (centres undefined) do in these assays?
CHO-K1 Ca ag: 2; CHO-K1 Ca antag: -8; CHRM4 PAM: -4; M4 antag: -6; CHRM4 agonist: 6; CHO-K1 Ca PAM: 7

How did Cc1nn(-c2ccccc2)c2sc(-c3n[nH]c(=S)o3)cc12 do in these assays?
CHO-K1 Ca ag: -1; CHO-K1 Ca antag: 25*; CHRM4 PAM: 3; M4 antag: 20; CHRM4 agonist: 0; CHO-K1 Ca PAM: -7

What do the screens show for `CCOC(=O)C1=C(C)NC(C)=C(C(=O)OCC)C1C(=O)OCC(=O)NC1CCCCC1`?
CHO-K1 Ca ag: 6; CHO-K1 Ca antag: -3; CHRM4 PAM: 3; M4 antag: 18; CHRM4 agonist: 14; CHO-K1 Ca PAM: -8

What do the screens show for `COc1cccc(N2CCN(c3ccc4nnc(CCC(=O)Nc5ccccc5OC)n4n3)CC2)c1`?
CHO-K1 Ca ag: 5; CHO-K1 Ca antag: -14; CHRM4 PAM: -1; M4 antag: 5; CHRM4 agonist: 9; CHO-K1 Ca PAM: 11

What do the screens show for `CCC(=O)/C=C1\Sc2ccc(OC)cc2N1CC`?
CHO-K1 Ca ag: -1; CHO-K1 Ca antag: 9; CHRM4 PAM: 7; M4 antag: -3; CHRM4 agonist: -3; CHO-K1 Ca PAM: 0

What do the screens show for `CCC(=O)c1ccc(OCC(=O)OCC(=O)Nc2ccc(C)c(S(=O)(=O)N3CCCCC3)c2)cc1`?
CHO-K1 Ca ag: 16*; CHO-K1 Ca antag: -4; CHRM4 PAM: -9; M4 antag: 10; CHRM4 agonist: 31; CHO-K1 Ca PAM: 2

Results for Cc1cn([C@H]2C[C@H](O)[C@@H](CNC(=O)[C@H](N)C3CC3)O2)c(=O)[nH]c1=O ?
CHO-K1 Ca ag: 0; CHO-K1 Ca antag: -3; CHRM4 PAM: 0; M4 antag: -11; CHRM4 agonist: 1; CHO-K1 Ca PAM: 5

Results for CCCCC(=O)Nc1nnn(CCC)n1 ?
CHO-K1 Ca ag: 1; CHO-K1 Ca antag: -10; CHRM4 PAM: 18; M4 antag: -4; CHRM4 agonist: 0; CHO-K1 Ca PAM: 27

What do the screens show for `Cc1ccc(CNC(=O)c2cc(C)nn2-c2ccccc2)cc1`?
CHO-K1 Ca ag: 0; CHO-K1 Ca antag: -10; CHRM4 PAM: -19; M4 antag: 7; CHRM4 agonist: 1; CHO-K1 Ca PAM: -8

How did CSc1nc(-c2ccc(Cl)cc2)c(C#N)c(=O)n1C do in these assays?
CHO-K1 Ca ag: 0; CHO-K1 Ca antag: -1; CHRM4 PAM: 20*; M4 antag: -10; CHRM4 agonist: 2; CHO-K1 Ca PAM: -5

Results for Cc1ccc(Nc2ncccc2C(=O)NCc2cccs2)c(C)c1 ?
CHO-K1 Ca ag: 1; CHO-K1 Ca antag: -2; CHRM4 PAM: 1; M4 antag: 8; CHRM4 agonist: 4; CHO-K1 Ca PAM: -7

Results for O=C(C(=O)N(Cc1ccccc1)Cc1ccccc1)c1c(-c2ccccc2)[nH]c2ccccc12 ?
CHO-K1 Ca ag: 7; CHO-K1 Ca antag: 12; CHRM4 PAM: -12; M4 antag: 31*; CHRM4 agonist: 19; CHO-K1 Ca PAM: 6

What do the screens show for `COc1ccc(C(C)(NC(C)=O)c2nc(-c3ccc(F)c(Cl)c3)cs2)cc1` (centres undefined)?
CHO-K1 Ca ag: 0; CHO-K1 Ca antag: -10; CHRM4 PAM: 1; M4 antag: -14; CHRM4 agonist: 1; CHO-K1 Ca PAM: 2

How did Cc1ccc(S(=O)(=O)Nc2cccc3cccnc23)cc1 do in these assays?
CHO-K1 Ca ag: 1; CHO-K1 Ca antag: 6; CHRM4 PAM: -5; M4 antag: 32*; CHRM4 agonist: 3; CHO-K1 Ca PAM: 17

How did c1ccc(CNc2nc(-c3ccccc3)nc3ccccc23)cc1 do in these assays?
CHO-K1 Ca ag: 4; CHO-K1 Ca antag: 11; CHRM4 PAM: -4; M4 antag: 6; CHRM4 agonist: 0; CHO-K1 Ca PAM: -7

What do the screens show for `CC1CCCCN1C(=O)c1cc(S(=O)(=O)N2CCCCC2)c[nH]1` (centres undefined)?
CHO-K1 Ca ag: 1; CHO-K1 Ca antag: -5; CHRM4 PAM: 1; M4 antag: -3; CHRM4 agonist: 2; CHO-K1 Ca PAM: 19

How did COCCN(C(=O)COC(=O)c1ccccc1Oc1ccccc1)c1c(N)n(Cc2ccccc2)c(=O)[nH]c1=O do in these assays?
CHO-K1 Ca ag: 1; CHO-K1 Ca antag: -7; CHRM4 PAM: 6; M4 antag: 2; CHRM4 agonist: 1; CHO-K1 Ca PAM: 9

How did COc1cc(/C=C2\SC(=S)N(Nc3ncc(C(F)(F)F)cc3Cl)C2=O)ccc1O do in these assays?
CHO-K1 Ca ag: 15; CHO-K1 Ca antag: 22; CHRM4 PAM: -18; M4 antag: 39*; CHRM4 agonist: 25; CHO-K1 Ca PAM: 7

How did COc1ccc(CCN2C(=O)CC(Sc3ncccc3C(=O)O)C2=O)cc1OC (centres undefined) do in these assays?
CHO-K1 Ca ag: 1; CHO-K1 Ca antag: -2; CHRM4 PAM: 32*; M4 antag: -14; CHRM4 agonist: 0; CHO-K1 Ca PAM: 21

What do the screens show for `O=C(NCc1ccccc1)c1cc(C2CCCCN2C(=O)c2ccccc2)on1` (centres undefined)?
CHO-K1 Ca ag: 0; CHO-K1 Ca antag: 0; CHRM4 PAM: 3; M4 antag: -8; CHRM4 agonist: 1; CHO-K1 Ca PAM: 4

What do the screens show for `COc1ccc2[nH]c(=O)c(CN(Cc3cccs3)S(=O)(=O)c3c(C)ccc4nsnc34)cc2c1`?
CHO-K1 Ca ag: 5; CHO-K1 Ca antag: 10; CHRM4 PAM: -25; M4 antag: 32*; CHRM4 agonist: 17; CHO-K1 Ca PAM: -7

Results for CCOC(=O)c1cnc2c(cnn2C)c1NCCCN(C)C ?
CHO-K1 Ca ag: 0; CHO-K1 Ca antag: 33*; CHRM4 PAM: 18; M4 antag: 9; CHRM4 agonist: 1; CHO-K1 Ca PAM: -7

How did CCOc1cc(C)c(Cl)cc1S(=O)(=O)n1ccnc1 do in these assays?
CHO-K1 Ca ag: 0; CHO-K1 Ca antag: -9; CHRM4 PAM: 5; M4 antag: -1; CHRM4 agonist: 1; CHO-K1 Ca PAM: 12

What do the screens show for `CCOC(=O)/C(C#N)=C/C=C1\C=Cc2ccccc2N1CC`?
CHO-K1 Ca ag: 3; CHO-K1 Ca antag: -11; CHRM4 PAM: -3; M4 antag: -1; CHRM4 agonist: 3; CHO-K1 Ca PAM: 8

Results for CCC(C(=O)NCC1CCCO1)N(Cc1ccc(F)cc1)C(=O)CNS(=O)(=O)c1ccccc1 (centres undefined) ?
CHO-K1 Ca ag: 1; CHO-K1 Ca antag: -11; CHRM4 PAM: 14; M4 antag: -24; CHRM4 agonist: 2; CHO-K1 Ca PAM: 17

Screening data deposited in PubChem BioAssay by The Scripps Research Institute Molecular Screening Center.
